Hits are enriched below; roughly 3.8% of the tested compounds scored in any of these assays.
Mdm2-MdmX inh: inhibitors of human Mdm2-MdmX association, primary screen, cell-based, luminescence, split luciferase, SaOS-2, uHTS. Protein Mdm4 (Homo sapiens) + E3 ubiquitin-protein ligase Mdm2 (Homo sapiens), …. SaOS-2 split-luciferase Mdm2/MdmX complementation. inhibition, % at 8 µM. actives 3% (n = 330,000). AID 485346, 2010;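 active = inhibition of at least 50% at 8 µM in the primary screen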
Gli-Sufu antag: Gli-Sufu pathway antagonists, primary screen, luciferase luminescence, Sufu-KO-LIGHT cells, uHTS; actives 0.74% (n = 340,000); Sufu-KO-LIGHT fibroblasts, Gli luciferase reporter luminescence; inhibition, % at 5 µM; AID 588413, 2011;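 active = inhibition above about 55%, limit read from the data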
697 NFkB inh: inhibitors of PMA/ionomycin-induced NF-kB reporter, 697 cells, primary screen, B-cell NF-kB inhibitor project, cell-based, luminescence, uHTS. actives 0.33% (n = 330,000). 697 B-cell NF-kB luciferase reporter, 16 h. inhibition, % at 4 µM; in the data active = inhibition above about 35%
Shn3 3UTR inh: reduction of Shn3 3'UTR firefly luciferase signal, primary screen, Schnurri-3 inhibitor project, cell-based, Clone20 osteoblasts, set 2; Clone20 osteoblast Shn3 3'UTR firefly luciferase, 24 h; AID 588674, 2011; actives 0.52% (n = 360,000); inhibition, % at 12.5 µM;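 active = mean inhibition of at least 75% with every replicate also reaching 75%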
Jurkat NFkB inh: inhibitors of induced NF-kB luciferase reporter, primary screen, TCR NF-kB activation inhibitor project, cell-based, luminescence, uHTS | Jurkat, PMA/ionomycin-induced NF-kB luciferase reporter | inhibition, % at 4 µM | actives 0.53% (n = 330,000) | AID 435003, 2010; in the data active = inhibition above about 50%
Jurkat NFkB conf: PMA/ionomycin-induced NF-kB reporter inhibitors, Jurkat retest, confirmation, T-cell NF-kB inhibitor project, cell-based, luminescence, single concentration. shares compounds with Jurkat NFkB inh. Jurkat NF-kB luciferase, 16 h. inhibition, % at 4 µM. actives 27% (n = 2,700). AID 435020, 2010;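 active = inhibition reaching about 45% at 4 µM in either replicate, limit read from the data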
Of the large screens only hits and unclear results are named; the others gave an inactive call (follow-up assays come after a bar, where shown).

COc1cccc(N2CCN(S(=O)(=O)c3cc4c(cc3C)N(C)CCO4)CC2)c1	none
Cc1ccc(C2(c3noc(CN4CCC(c5ccncc5)CC4)n3)CCCC2)cc1	none (no result: Gli-Sufu antag)
N/C(=N\OC(=O)c1ccccc1Cl)c1ccc(Cl)cc1	none | Jurkat NFkB conf inactive
NC(=O)c1c(NC(=O)c2cc3ccccc3o2)sc2c1CCC2	none (no result: Shn3 3UTR inh) | Jurkat NFkB conf inactive
CC1(C)Cc2c(sc(NC(=O)c3ccc(S(=O)(=O)N4CCCC4)cc3)c2C#N)C(C)(C)N1	none
Cc1ccc(C(=O)OCC(=O)c2ccccc2)cc1	none | Jurkat NFkB conf inactive
COc1cc(SC)ccc1C(=O)Nc1ccc(C)cc1C	none | Jurkat NFkB conf inactive
CCOC(=S)SCC(=O)Nc1nccs1	none
CCOC(=O)C1(C#N)Cc2ccccc2C1	none (no result: Mdm2-MdmX inh, 697 NFkB inh, Jurkat NFkB inh)
COCCNC(=O)C1(C)CCCN(Cc2csc3ccccc23)C1 (centres undefined)	none (no result: Mdm2-MdmX inh, Gli-Sufu antag, 697 NFkB inh, Jurkat NFkB inh)
O=c1ccc(-c2ccc(S(=O)(=O)N3CCN(c4ccccc4)CC3)o2)n[nH]1	none
CC(=O)c1ccc(N2CCN(c3ccc(S(=O)(=O)NCCCN(C)C)cc3[N+](=O)[O-])CC2)cc1	Shn3 3UTR inh inconclusive
COc1ccc(C=O)cc1COc1ccc2c(c1)OCO2	Jurkat NFkB inh 59 | Jurkat NFkB conf inactive
Cc1noc(C)c1COc1ccc(C(=O)NNC(=O)c2ccccc2F)cc1	Jurkat NFkB inh 56 | Jurkat NFkB conf inactive
Cc1noc(C)c1COc1ccc(C(=O)O)cc1	none
O=c1cc(-c2ccco2)oc2c1ccc1ccccc12	none
Cc1ccc(NC(=O)/C(Cl)=C/c2ccccc2)cc1C	none | Jurkat NFkB conf inactive
c1ccc(CSc2ccc(-c3ccccn3)nn2)cc1	none | Jurkat NFkB conf inactive
NC(=O)c1ccsc1NC(=O)COC(=O)c1ccc([N+](=O)[O-])o1	none
O=C(NCc1ccco1)C1CC(c2ccc(Cl)c(Cl)c2)=NO1 (centres undefined)	Jurkat NFkB inh 52 | Jurkat NFkB conf inactive
COc1ccc(-n2nnnc2/C=C\Nc2ccccc2C(=O)c2ccccc2)cc1	Jurkat NFkB inh 53 | Jurkat NFkB conf inactive
CCOc1ccc(NC(=O)c2cc3c(C)nc4ccccc4c3o2)cc1	Jurkat NFkB inh 60 | Jurkat NFkB conf inactive
Cc1nc2cc(Cl)ccc2c(=O)n1Cc1ccncc1	none
Cc1sc2ncnc(NCC3(N4CCOCC4)CCCCC3)c2c1C	none
Cc1cc(C(=O)Nc2nc3c(s2)CCCC3)cs1	none | Jurkat NFkB conf inactive
COc1ccc(N2C(=S)N(C(=O)c3ccccc3)C(=Nc3ccccc3)C2=Nc2ccccc2)cc1	none | Jurkat NFkB conf inactive
COC(=O)CN(C)C(=O)c1ccc(OC2CCN(S(=O)(=O)N(C)C)CC2)cc1	none
CSc1nc2ccc(NC(=O)c3ccccn3)cc2s1	none
Cc1nonc1OCCN1CCN(c2ccc([N+](=O)[O-])cc2)CC1	Jurkat NFkB inh 58 | Jurkat NFkB conf inactive
O=C(NCc1ccco1)C1CC(c2ccc(C(F)(F)F)cc2)=NO1 (centres undefined)	Jurkat NFkB inh 50 | Jurkat NFkB conf inactive
O=C(NCc1nc(-c2ccc(C(F)(F)F)cc2)no1)Nc1ccc(F)cc1F	none (no result: Shn3 3UTR inh)
Cc1ccc(NC(=O)CNC(=O)C2CCCCC2)nc1	none
Cc1ccc(OCc2ccccc2Br)c([N+](=O)[O-])n1	none
Cc1ccc(C(=O)N2CCN(S(=O)(=O)N3CCCCC3)CC2)cc1	none
CCOc1ccc(C(=O)NC(=S)Nc2cccc(S(=O)(=O)NC3=NCCC3)c2)cc1	Jurkat NFkB inh 60 | Jurkat NFkB conf inactive
CCN1C(=O)[C@H]2[C@@H](c3ccc(-c4ccc(Cl)c(Cl)c4)cc3)N[C@@](CC(C)C)(C(=O)OC)[C@H]2C1=O	none
CC(=O)Oc1ccc(Cl)cc1CN(C(C)=O)C1CCCCC1	none (no result: Mdm2-MdmX inh, 697 NFkB inh, Jurkat NFkB inh)
O=C(O)C1CC=CCC1C(=O)NC1CCCCC1 (centres undefined)	none
Oc1c(Cl)cc(Cl)c2cccnc12	none (no result: Mdm2-MdmX inh, 697 NFkB inh, Jurkat NFkB inh)
COc1ccc(F)c(CN2CCC(n3nccc3NC(=O)C3CCOC3)CC2)c1 (centres undefined)	none
CC(=O)Nc1ccc(-c2csc(Nc3cc(C)ccn3)n2)cc1	none
CCOC(=O)C1=C(C)NC2=C(C(=O)CC(c3cccs3)C2)C1c1cccs1 (centres undefined)	Jurkat NFkB inh 60 | Jurkat NFkB conf inactive
CCOc1ccc(Nc2cc(C)nc(-n3nc(C)cc3C)n2)cc1	Jurkat NFkB inh 54 | Jurkat NFkB conf 57
CC(=O)Nc1ccccc1C(=O)C(=O)Nc1ccc(C)c(C)c1	none
Cc1cc2nc(-c3ccc(SCC(=O)Nc4ccc(S(=O)(=O)NC5CC5)cc4)nc3)[nH]c2cc1C	none | Jurkat NFkB conf inactive
O=C(CCNC(=O)c1ccco1)NCc1ccc(F)cc1	none
O=C1CNC(=S)N1CCCc1ccccc1	none
CCOC(=O)c1c(-c2ccc(C)o2)csc1NC(=O)CSc1nnc(C)s1	none
CNC(=O)/C(C#N)=C1\SC(Cc2ccc(F)cc2)C(=O)N1c1ccccc1C (centres undefined)	none
Clc1ccc(Nc2ncnc3c2cnn3-c2ccccc2)cc1	none
Cc1onc(-c2ccccc2)c1C(=O)Nc1cc(C(F)(F)F)ccc1N1CCOCC1	Jurkat NFkB inh 56 | Jurkat NFkB conf inactive
COc1cc(SC)ccc1C(=O)Nc1ccccn1	none | Jurkat NFkB conf inactive
Cc1ccc(N2C(=O)CC(N3CCc4ccccc43)C2=O)cc1Cl (centres undefined)	none
N#Cc1ccc(C23CC4(C2)[C@H](CN(CC2CCCCC2)[C@@H]4c2ccccc2)C3c2ccc(Cl)nc2)cc1 (some centres undefined)	none
COc1ccc(N2CC(C(=O)N/N=C/c3ccccc3)CC2=O)cc1 (centres undefined)	none
CCOC(=O)c1ccc2c(c1)nc(-c1ccccn1)n2CC	none | Jurkat NFkB conf inactive
Cc1cccc(N2CC(C(=O)Nc3ccc4c(c3)OCCO4)CC2=O)c1C (centres undefined)	none
COc1ccc(OCCN2CCC(C(=O)NC(c3ccc(Cl)cc3)c3cnccn3)CC2)cc1 (centres undefined)	none (no result: Mdm2-MdmX inh, Gli-Sufu antag, 697 NFkB inh, Jurkat NFkB inh)
CC(=O)Oc1ccc(N(C(C)=O)S(=O)(=O)c2ccc(C)c([N+](=O)[O-])c2)cc1	none
NC(=S)N=Nc1c(O)n(Cc2ccc(F)cc2)c2ccccc12	none
O=Cc1ccccc1OS(=O)(=O)c1ccccc1	none (no result: Mdm2-MdmX inh, 697 NFkB inh, Jurkat NFkB inh)
CCc1ccc2c(Cl)c(C(=O)N/N=C/c3c[nH]c4ccccc34)sc2c1	none

Screening data as filed in PubChem.
